Experimental data as given in PubChem BioAssay AID1159580 (chemical genetic matrix, 2015).
Screen size: about 5,500 compounds; about 2,000 (36%) were called active. Inconclusive results (about 18%) are left out. No stated cut-off is given here; in the data, active means normalized growth mostly below about 0.91 (no sharp cut-off); inconclusive means no clear call, values can overlap the other calls; inactive means mostly above about 0.92. The list shows a part of the results.

Assay: chemical genetic growth profiling, strain panel (AID 1159580);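 further: tested at 20 µM; growth read once vehicle control cultures reached saturation at 30 °C; 1 = growth at the plate median or of vehicle wells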
Details: S. cerevisiae deletion strains, growth OD

Measured: normalized growth

CC(C)=CCCC(C)[C@@H]1CC[C@]2(C)C3=C(CC[C@@]12C)C1(C)CC[C@H](O)C(C)(C)C1CC3 (some centres undefined)
active: locus YKL009W, strain mrt4, stronger effect = lower value 0.775 | locus YKR026C, strain gcn3, stronger effect = lower value 1.09 [resistant] | locus YKR091W, strain srl3, stronger effect = lower value 1.1 [resistant] | locus YLL026W, stronger effect = lower value 1.07 [resistant] | locus YLR262C, strain YPT6 (second series), stronger effect = lower value 0.822 | locus YMR307W, strain GAS1, stronger effect = lower value 1.42 [resistant] | locus YNL233W, strain BNI4, stronger effect = lower value 1.13 [resistant] | locus YOL147C, strain pex11, stronger effect = lower value 1.1 [resistant] | locus YOR080W, strain dia2, stronger effect = lower value 1.09 [resistant] | locus YOR184W, strain ser1, stronger effect = lower value 0.85 | locus YOR265W, strain rbl2, stronger effect = lower value 1.07 [resistant] | locus YPL106C, strain sse1, stronger effect = lower value 1.26 [resistant]
inactive: locus YJL187C, strain SWE1 (second series), stronger effect = lower value 0.995 | locus YJL187C, strain SWE1, stronger effect = lower value 1.06 | locus YJR066W, strain TOR1, stronger effect = lower value 0.866 | locus YKL068W, stronger effect = lower value 1.04 | locus YKL085W, strain MDH1 (second series), stronger effect = lower value 1.03 | locus YKL085W, strain MDH1, stronger effect = lower value 1.03 | locus YKL160W, strain elf1, stronger effect = lower value 1.03 | locus YKR001C, strain vps1, stronger effect = lower value 0.979 | locus YLL001W, strain dnm1, stronger effect = lower value 1.07 | locus YLL041C, strain sdh2, stronger effect = lower value 1.06 | locus YLR027C, strain aat2, stronger effect = lower value 1.07 | locus YLR039C, strain RIC1, stronger effect = lower value 1.24 | locus YLR058C, strain SHM2, stronger effect = lower value 0.996 | locus YLR102C, strain apc9, stronger effect = lower value 1.05 | locus YLR113W, strain HOG1, stronger effect = lower value 0.866 | locus YLR221C, strain rsa3, stronger effect = lower value 1.06 | locus YLR258W, strain gsy2, stronger effect = lower value 1.07 | locus YLR268W, strain sec22, stronger effect = lower value 0.973 | locus YLR320W, strain mms22, stronger effect = lower value 1.05 | locus YLR330W, strain CHS5, stronger effect = lower value 1.06 | locus YLR342W, strain FKS1, stronger effect = lower value 1.05 | locus YLR357W, strain rsc2, stronger effect = lower value 1.13 | locus YLR370C, strain arc18, stronger effect = lower value 1.07 | locus YLR371W, strain rom2, stronger effect = lower value 1.06 | locus YLR384C, strain iki3, stronger effect = lower value 1.07 | locus YLR418C, strain cdc73, stronger effect = lower value 1.15 | locus YML016C, strain PPZ1, stronger effect = lower value 1.06 | locus YML032C, strain rad52, stronger effect = lower value 0.946 | locus YML120C, strain ndi1, stronger effect = lower value 1.03 | locus YML124C, strain tub3, stronger effect = lower value 1.06 | locus YMR058W, strain fet3, stronger effect = lower value 1 | locus YMR078C, strain ctf18, stronger effect = lower value 1.08 | locus YMR125W, strain sto1, stronger effect = lower value 1.07 | locus YMR129W, stronger effect = lower value 1.06 | locus YMR205C, strain PFK2, stronger effect = lower value 1.04 | locus YMR223W, strain ubp8, stronger effect = lower value 0.971 | locus YMR231W, strain pep5, stronger effect = lower value 1.04 | locus YNL067W, strain RPL9B, stronger effect = lower value 1.02 | locus YNL071W, strain lat1, stronger effect = lower value 1.04 | locus YNL128W, strain TEP1, stronger effect = lower value 0.996 | locus YNL183C, strain NPR1, stronger effect = lower value 0.846 | locus YNL209W, strain ssb2, stronger effect = lower value 1.06 | locus YNL248C, strain rpa49, stronger effect = lower value 1.01 | locus YNL250W, strain rad50, stronger effect = lower value 0.996 | locus YNL271C, strain bni1, stronger effect = lower value 1.01 | locus YNL298W, strain CLA4, stronger effect = lower value 0.917 | locus YNL307C, strain MCK1, stronger effect = lower value 1.03 | locus YNL322C, strain KRE1 (second series), stronger effect = lower value 1.08 | locus YNR049C, strain mso1, stronger effect = lower value 1.08 | locus YNR052C, strain pop2, stronger effect = lower value 0.968 | locus YOL012C, strain htz1 1.41 | locus YOR001W, strain rrp6, stronger effect = lower value 1.02 | locus YOR061W, strain CKA2, stronger effect = lower value 0.994 | locus YOR069W, strain VPS5, stronger effect = lower value 1.05 | locus YOR070C, strain gyp1, stronger effect = lower value 1.05 | locus YOR083W, strain WHI5, stronger effect = lower value 0.994 | locus YOR106W, strain vam3, stronger effect = lower value 0.939 | locus YOR136W, strain idh2, stronger effect = lower value 1.02 | locus YOR144C, strain elg1, stronger effect = lower value 1.02 | locus YOR231W, strain MKK1, stronger effect = lower value 0.874 | locus YOR270C, strain vph1, stronger effect = lower value 0.839 | locus YOR290C, strain snf2, stronger effect = lower value 0.992 | locus YOR316C, strain cot1, stronger effect = lower value 1.06 | locus YPL051W, strain arl3, stronger effect = lower value 1.02 | locus YPL078C, strain atp4, stronger effect = lower value 1.02 | locus YPL240C, strain hsp82, stronger effect = lower value 1.05 | locus YPL256C, strain CLN2, stronger effect = lower value 0.994 | locus YPR119W, strain clb2, stronger effect = lower value 1.07 | locus YPR141C, strain kar3, stronger effect = lower value 1.05 | locus YPR163C, strain tif3, stronger effect = lower value 0.975 | locus YPR167C, strain met16, stronger effect = lower value 1.03 | strain wtn01, stronger effect = lower value 0.949
